This is a sample that favours compounds with a hit; in the whole collection about 1.6% have one here.
NPSR antagonist = blocks cAMP signaling of the human neuropeptide S receptor. Q6W5P4. CHO-NPSR cells, cAMP TR-FRET, antagonist mode. Potency, µM (doses to about 38.3 µM), most hits filed as inhibitors. 1% of 220,000 active. AID 1461; also: nearly all actives have a fitted effect of over 50% in size
Target sequence (Q6W5P4 whole entry, looked up): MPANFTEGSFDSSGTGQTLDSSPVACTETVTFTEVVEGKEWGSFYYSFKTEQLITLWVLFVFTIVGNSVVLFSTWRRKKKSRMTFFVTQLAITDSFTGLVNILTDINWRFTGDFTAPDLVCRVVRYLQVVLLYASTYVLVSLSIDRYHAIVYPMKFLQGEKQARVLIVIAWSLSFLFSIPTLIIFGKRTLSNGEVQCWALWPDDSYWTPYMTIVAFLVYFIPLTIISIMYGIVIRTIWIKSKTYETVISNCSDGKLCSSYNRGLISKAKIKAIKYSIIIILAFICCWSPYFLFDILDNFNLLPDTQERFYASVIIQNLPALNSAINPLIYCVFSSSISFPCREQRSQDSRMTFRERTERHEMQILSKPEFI
IMPase inh = IMPase inhibition in cells | AID 901 | CHO-M1 cells, IP1 accumulation, HTRF TR-FRET ratio | 120,000 tested, under 10 active | inhibition (IP1 accumulation), % at 46.1 µM; active = well fitted curve in the direction sought with a large enough effect in the signal ratio, not every such curve was filed as active; inconclusive = small, poorly fitted or top-dose-only effect, or a change in a side signal; inactive = no such curve, though single readings can be large or run the other way; the % refers to the signal ratio;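 also: cells stimulated with carbachol in lithium chloride buffer; higher means more IMPase inhibition seen as more IP1 and lower FRET ratio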
Target sequence (P97697 whole entry, looked up): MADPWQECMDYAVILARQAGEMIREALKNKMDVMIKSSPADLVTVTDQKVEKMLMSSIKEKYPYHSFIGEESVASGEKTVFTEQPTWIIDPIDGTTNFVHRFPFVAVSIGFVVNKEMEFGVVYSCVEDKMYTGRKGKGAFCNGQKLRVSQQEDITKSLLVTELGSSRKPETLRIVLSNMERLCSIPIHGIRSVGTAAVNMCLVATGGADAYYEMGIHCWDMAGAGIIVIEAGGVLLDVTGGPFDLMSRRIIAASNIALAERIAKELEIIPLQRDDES
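Seeded CHO-M1 cells were dosed with compound at up to 46 uM, stimulated with carbachol for 30 min, then lysed in IP-One detection reagents. Higher IP1 lowers the TR-FRET signal.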
IMPase Li cell = cell-permeable IMPase inhibitors with lithium potentiation; CHO-M1 cells, IP1 TR-FRET (IP-One), carbachol + lithium; Potency, µM (doses to about 59.4 µM), most hits filed as inhibitors; 0.35% of 210,000 active; AID 1457;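 also: IP1 builds up when IMPase is blocked and the TR-FRET signal falls; nearly all actives have a fitted effect of over 50% in size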
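Test compounds were applied to CHO-M1 cells previously cultured for 16–30 h at 2000 per well. A small lithium amount accompanied them; after 30 min at 37C, IP1 was quantified by TR-FRET.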
HttQ103 aggreg = inhibitors of mutant huntingtin aggregate formation in PC12 cells; Potency, µM (top dose mostly 46.1 µM), usual class: inhibitors; PC12 HttQ103-GFP aggregates, Acumen cytometry, 40 h; 1.1% of 220,000 active; AID 1688; also: nearly all actives have a fitted effect of over 60% in size
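PC12/HTTQ103-GFP, ecdysone-inducible; teb 100 nM; cpd qHTS titration; GFP aggregates read on laser cytometer, Ex 488/Em 500-530 nm.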
Lamin A splicing = LMNA splicing modulation | HeLa LMNA splicing GFP/RFP minigene ratio, 48 h | Potency, µM (top dose mostly 46.1 µM), hits mostly inhibitors | 0.01% of 200,000 active | AID 1487; active = well fitted inhibition curve with a large enough effect in the signal ratio, with a control signal flat, not every such curve was filed as active; inconclusive = small, poorly fitted or top-dose-only effect, or effect the other way, or a change in a side signal; the % refers to the signal ratio
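S3 HeLa stable clones carrying a lamin A-EGFP splicing minigene plus DsRed2 were seeded at 600 cells/well in Opti-MEM with 2% FBS, pin-dosed and incubated 48 h at 37°C. Acumen cytometry (488 nm) gave the GFP/RFP total-intensity ratio.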
HTT ATP protect = protects HTT-Q103 PC12 cells, measured by ATP. PC12 HTT-Q103 induced, cytoprotection, ATP luminescence, 40 h. Potency, µM (highest dose often 56.4 µM), usual class: activators. 0.14% of 230,000 active; also: nearly all actives have a fitted effect of over 45% in size
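Quantitative HTS on tebufenozide-induced (100 nM) PC12 cells expressing HTTQ103 exon 1–GFP; compounds tested as a concentration series; survival measured via cellular ATP.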
A number is an active result; ! = not active in a repeat; [ ] = dose if it differs, or a comment. Unless noted, calls follow the shape of the dose curve; as a rule, active = well fitted curve in the direction sought with a large enough effect; inconclusive = small, poorly fitted or top-dose-only effect, or another doubt; inactive = no such curve, though single readings can be large; an effect the other way counts as inactive or inconclusive.

CN1CCN(S(=O)(=O)c2ccc(Sc3nnnn3-c3ccccc3)c([N+](=O)[O-])c2)CC1 was read as NPSR antagonist inactive, IMPase Li cell inactive, HttQ103 aggreg 11µM, Lamin A splicing inconclusive and HTT ATP protect inactive[10 µM].
Screening CCn1c(SCC(=O)Nc2ccc(NC(=O)c3ccco3)c(OC)c2)nc2ccccc2c1=O returned NPSR antagonist inactive, IMPase inh inactive, IMPase Li cell 12.6µM, HttQ103 aggreg inactive, Lamin A splicing inactive and HTT ATP protect inactive[10 µM].
`CCOC(=O)C1CCCN(C(=O)Nc2ccccc2)C1` (stereo not given) gave NPSR antagonist inactive, IMPase inh inactive, IMPase Li cell inactive, HttQ103 aggreg 0.63µM and Lamin A splicing inactive.
Screening COC(=O)c1ccc2nc(-c3ccc(S(C)(=O)=O)cc3)cn2c1 returned NPSR antagonist inactive, IMPase Li cell 11.2µM, HttQ103 aggreg inactive, Lamin A splicing inactive and HTT ATP protect inactive[10 µM].
O=C(CSc1nnc(-c2c[nH]c3ccccc23)o1)N(Cc1ccccc1)c1ccc(F)cc1 was read as NPSR antagonist 7.94µM, IMPase inh inactive, IMPase Li cell inactive, HttQ103 aggreg inactive, Lamin A splicing inconclusive and HTT ATP protect inactive[10 µM].
For Oc1ccc(Nc2nc(NCC3CCCO3)c3ccccc3n2)cc1 (stereo not given) the results were NPSR antagonist inconclusive, IMPase inh inactive, IMPase Li cell inactive, HttQ103 aggreg inactive, Lamin A splicing inconclusive and HTT ATP protect inactive[10 µM].
`Cc1cc(Sc2nc(N)ncc2[N+](=O)[O-])ncn1` gave NPSR antagonist inactive, IMPase Li cell inactive, HttQ103 aggreg inconclusive, Lamin A splicing inconclusive and HTT ATP protect inactive.
Screening COc1ccc(CCNC(=O)COc2ccc(-c3ccccc3)cc2)cc1OC returned NPSR antagonist inactive, IMPase inh inactive, IMPase Li cell 10µM, HttQ103 aggreg inactive, Lamin A splicing inactive and HTT ATP protect inactive[10 µM].
For Cc1cccc(NC(=O)c2c(-c3ccccc3)noc2C)n1 the results were NPSR antagonist inactive, IMPase Li cell inactive, HttQ103 aggreg inactive, Lamin A splicing inactive[9.22 µM] and HTT ATP protect 2.24µM.
For COc1cccc(CNC(=O)CSc2nc(=O)[nH]c3c2CCC3)c1 the results were Lamin A splicing inactive.
`CC[C@H](C)C(=O)O[C@H]1CCC=C2C=C[C@H](C)[C@H](CC[C@@H]3C[C@@H](O)CC(=O)O3)[C@H]21` gave NPSR antagonist 16µM!, IMPase Li cell inactive, HttQ103 aggreg inconclusive, Lamin A splicing inactive and HTT ATP protect inactive[10 µM].
Screening CCCCCCCCCC(=O)NO returned HttQ103 aggreg inactive and HTT ATP protect inactive.
`CCOCCn1c(N2CCN(c3ccccc3)CC2)nc2c1c(=O)n(C)c(=O)n2C` gave NPSR antagonist inactive, IMPase inh inactive, IMPase Li cell inactive, HttQ103 aggreg inactive, Lamin A splicing inactive and HTT ATP protect inactive.
`CN(C)CCNc1oc(/C=C/c2ccccc2)nc1C#N` gave NPSR antagonist 10µM, IMPase inh inconclusive, IMPase Li cell inactive, HttQ103 aggreg inactive, Lamin A splicing inactive and HTT ATP protect inactive[1.9 µM].
N[C@H](CCC(=O)N[C@H](CSN=O)C(=O)NCC(=O)O)C(=O)O was read as IMPase inh inactive, IMPase Li cell inactive and HTT ATP protect inactive.
Screening FC(F)(F)c1cnc(NNC(=S)Nc2ccc(Cl)cc2)c(Cl)c1 returned NPSR antagonist inactive, IMPase Li cell inactive, HttQ103 aggreg 11.2µM, Lamin A splicing inconclusive and HTT ATP protect inactive[10 µM].
`CCOC(=S)SCC(=O)Nc1nccs1` gave NPSR antagonist inactive, IMPase Li cell inactive, HttQ103 aggreg 5.6µM and HTT ATP protect inactive[10 µM].
COc1cc(OC)cc(-n2nnnc2SCC(=O)Nc2ccc(C(C)=O)cc2)c1 was read as NPSR antagonist inactive, IMPase inh inactive, IMPase Li cell 3.55µM, HttQ103 aggreg inactive, Lamin A splicing inactive and HTT ATP protect inactive.
For Nc1ccc([N+](=O)[O-])c(N)c1 the results were IMPase Li cell inactive and HTT ATP protect inconclusive.
Screening CC(=S)/C=C1\Sc2ccccc2N1C returned NPSR antagonist inactive, IMPase inh inactive, IMPase Li cell inactive, HttQ103 aggreg inactive, Lamin A splicing inactive and HTT ATP protect inactive.
CCCCCCC#CC1C=CC(OC(C)=O)C(COC(C)=O)O1 (stereo not given) was read as HTT ATP protect inactive[10 µM].
CC1=CC(C)(C)Nc2ccc(OC(=O)CN3C(=O)c4ccccc4C3=O)cc21 was read as NPSR antagonist 7.94µM, IMPase Li cell inactive, HttQ103 aggreg inconclusive and Lamin A splicing inconclusive.
`c1ccc(-c2csc3ncnc(NCC4COc5ccccc5O4)c23)cc1` (stereo not given) gave NPSR antagonist inactive, IMPase Li cell inactive, HttQ103 aggreg 8.91µM, Lamin A splicing inconclusive and HTT ATP protect inactive[10 µM].
For CCc1nc2sc3ccccc3c(=O)c2c(=O)n1Cc1ccco1 the results were NPSR antagonist inactive, IMPase inh inactive[0.0738 µM], IMPase Li cell inactive, HttQ103 aggreg inactive, Lamin A splicing inactive and HTT ATP protect inactive[10 µM].
For Cc1ccn2c(CCc3nnc4cc(C)ccn34)nnc2c1 the results were IMPase Li cell inactive and HTT ATP protect inactive[10 µM].
Nc1cc(-c2ccc(Cl)cc2)nn1S(=O)(=O)c1cccc2nsnc12 was read as NPSR antagonist inactive, IMPase inh inactive, IMPase Li cell inactive, HttQ103 aggreg inconclusive, Lamin A splicing inactive and HTT ATP protect inactive.
COc1ccc2cc3c(N)nn(C(=O)Cc4c[nH]c5ccccc45)c3nc2c1 was read as NPSR antagonist inactive, HttQ103 aggreg 3.16µM and HTT ATP protect inactive[10 µM].
Screening CCN(CC)c1ccc2cc(-c3nc4ccccc4n3C)c(=O)oc2c1 returned NPSR antagonist inconclusive, IMPase inh inactive, IMPase Li cell inactive, HttQ103 aggreg inconclusive, Lamin A splicing inactive and HTT ATP protect inactive.
CCCC(c1nnnn1C1CCCC1)N1CCN(C(=O)c2ccco2)CC1 (stereo not given) was read as NPSR antagonist 12.6µM, IMPase inh inactive, IMPase Li cell inactive, HttQ103 aggreg inactive, Lamin A splicing inactive and HTT ATP protect inactive[10 µM].
Cc1ccc2[nH]c3c(=O)n(N)c(C)nc3c2c1 was read as NPSR antagonist inactive, IMPase Li cell inactive, HttQ103 aggreg inactive, Lamin A splicing inactive and HTT ATP protect inactive[10 µM].
COc1ccc2c(Cc3c4ccccc4cc4ccccc34)cncc2c1O was read as IMPase Li cell inactive and HTT ATP protect inactive[10 µM].

High-throughput results deposited in PubChem by National Center for Advancing Translational Sciences (NCATS).
